# In the library only some 4.5% were active in any assay of this set; here they are far more common.
# HEK293 cAMP cs: qHTS Assay for Agonists of the Thyroid Stimulating Hormone Receptor: Activators of Intracellular cAMP Concentrations in Parental HEK 293; parental HEK293 CNG cAMP sensor, membrane potential fluorescence; Potency, µM (top dose mostly 57.1 µM), for the others: at the highest dose activation, hits mostly activators; 2.5% of 73,000 active; AID 938, 2007; further: % of control where 0% means no effect; nearly all actives have a fitted effect of over 55% in size
#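 Parental HEK 293 cells stably expressing a modified CNG channel (no TSHR) report cAMP rise as membrane depolarization. Membrane potential dye with 100 uM RO 20-1724 was loaded for 60 min at room temperature, then compound added for 30 min; fluorescence read at 590 nm.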
# GBA mod: Glucocerebrosidase; purified enzyme, resorufin glucoside fluorescence (screen aimed at inhibitors), 20 min; 1.1% of 48,000 active; Potency, µM; AID 360, 2006; in the data active means potency below about 15 µM; inconclusive means mostly about 16 µM to 33 µM;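 further: the screen sought inhibitors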
# Target sequence (P04062 whole entry, looked up): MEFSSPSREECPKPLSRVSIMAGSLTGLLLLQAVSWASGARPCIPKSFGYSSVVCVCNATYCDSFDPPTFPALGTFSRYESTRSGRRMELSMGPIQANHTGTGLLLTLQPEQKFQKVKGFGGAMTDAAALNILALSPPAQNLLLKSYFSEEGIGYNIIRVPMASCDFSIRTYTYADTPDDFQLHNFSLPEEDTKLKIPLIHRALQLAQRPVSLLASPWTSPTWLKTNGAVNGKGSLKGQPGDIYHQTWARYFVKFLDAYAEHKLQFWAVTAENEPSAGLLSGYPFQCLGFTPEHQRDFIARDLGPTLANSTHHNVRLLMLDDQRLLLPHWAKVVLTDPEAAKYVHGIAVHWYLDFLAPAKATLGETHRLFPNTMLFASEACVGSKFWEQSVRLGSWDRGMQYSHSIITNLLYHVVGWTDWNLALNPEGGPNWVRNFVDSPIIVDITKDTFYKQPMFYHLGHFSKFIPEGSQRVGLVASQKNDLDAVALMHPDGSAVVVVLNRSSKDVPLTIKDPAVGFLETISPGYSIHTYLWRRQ
#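 Normal human glucocerebrosidase (0.2 nM final) was assayed with resorufin β-D-glucopyranoside (30 uM final) in 50mM citric acid/KH2PO4, 10mM sodium taurocholate, 0.01% tween-20, pH 5.9. Compounds were titrated; fluorescence (Ex 548, Em 600) read after 20 min at RT.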
# Caspase-1 inhib: qHTS Assay for Allosteric/Competitive Inhibitors of Caspase-1 | 0.03% of 75,000 active | Caspase-1 enzyme, Ac-WEHD-AFC fluorogenic rate | Potency, µM (highest dose often 57.5 µM), for the others: at the top dose activity change, negative = inhibition, hits mostly inhibitors;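 further: plate controls were vehicle for no effect and no substrate for full effect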
# Caspase-7 inhib: qHTS Assay for Allosteric/Competitive Inhibitors of Caspase-7; Potency, µM (highest dose often 57.5 µM), for inactives: top-dose activity change, negative = inhibition, usual class: inhibitors; P55210; 0.02% of 75,000 active; recombinant caspase-7, Ac-DEVD-AFC fluorescence rate; active means well fitted inhibition curve with a large enough effect in the main read-out, with a control signal flat, not every such curve was filed as active; inconclusive means small, poorly fitted or top-dose-only effect, or a change in a side signal; further: % of control where 0% means no effect
# TSHR ag: qHTS Assay for Agonists of the Thyroid Stimulating Hormone Receptor. HEK293-CNG-TSHR cells (CNG channel as cAMP sensor), membrane potential dye, cAMP. AID 926, 2007. 0.48% of 73,000 active. Potency, µM (series often up to 57.1 µM), for inactives: top-dose activation, actives largely listed as activators. Thyrotropin receptor (Homo sapiens), P16473; active means well fitted activation curve with a large enough effect in the main read-out, with a control signal flat, not every such curve was filed as active; inconclusive means small, poorly fitted or top-dose-only effect, or a change in a side signal; inactive means no such curve, though single readings can be large or run the other way; % of control where 0% means no effect;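 further: the control signal comes from parental cells without the receptor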
#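 HEK 293 cells stably expressing TSHR and a cAMP-gated CNG channel; parental CNG-only cells as counterscreen. Cells preloaded 60 min with membrane potential dye plus 100 uM RO 20-1724, then compound 30 min; fluorescence read at 590 nm.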
# ERK AVP inh: qHTS Assay for Inhibitors of the ERK Signaling Pathway using a Homogeneous Screening Assay; HEK293-V1b, vasopressin-stimulated pERK AlphaScreen; Potency, µM (titrated, usually from 57.5 µM), for the others: at the top dose activity, negative = inhibition, hits mostly inhibitors; 0.99% of 72,000 active; AID 995, 2007; further: on the % scale 0 is the no-effect control and ±100 the full control effect; nearly all actives have a fitted effect of over 55% in size
#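 HEK293 cells stably expressing V1b receptor, seeded overnight in 1% FBS, were treated with compounds for 30 min at 37C, then stimulated 5 min with 25 nM vasopressin; phospho-ERK read by AlphaScreen SureFire after lysis.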
# The depositor's hits bear a star; ? = inconclusive; / = not tested or not shown; [ ] = dose if it differs, or a comment. Unless noted, the call rests on the fitted dose curve; in most records, active means well fitted curve in the direction sought with a large enough effect; inconclusive means small, poorly fitted or top-dose-only effect, or another doubt; inactive means no such curve, though single readings can be large; an effect the other way counts as inactive or inconclusive. Potency means the concentration at half of the fitted maximal effect.
SMILES,HEK293 cAMP cs,GBA mod,Caspase-1 inhib,Caspase-7 inhib,TSHR ag,ERK AVP inh
O=c1c2ccccc2nc2n1CCS2,4%,>77,1%,0%,8%,1%
COc1cccc([C@@H]2Oc3ccc(OC)cc3/C(=N/O[C@@H](C)CN3CCCc4nc(C)c(C)cc43)[C@@H]2O)c1,4µM*,/,-5%[11.5 µM],-6%[11.5 µM],?,-1%[11.5 µM]
O=Cc1ccc(Cl)cc1,3%,/,0%,1%,2%,16%
Cc1noc(C)c1-c1nc(N(C)C)c2ccccc2n1,11%,/,-2%,-5%,16%,-14%
COC(=O)N1CCC2(CC1)CN(C(=O)Nc1cccc(F)c1)C2,1%,/,-1%,2%,0%,-12%
COc1ccccc1N1CCN(C(=O)c2ccc3nc(-c4ccco4)c(-c4ccco4)nc3c2)CC1,0%,>77,/,?,-9%,16µM*
O=C(NCCCNCCCNC(=O)c1ccccn1)c1ccccn1,2%,>77,2%,1%,3%,0%
Cc1ccc(S(=O)(=O)N2Cc3ccccc3CC2C(=O)Nc2cc(C)on2)cc1 (stereo not given),22%,>77,1%,-10%,25µM*,12%
c1cncc(CNc2ncnc3ccc(-c4ccoc4)cc23)c1,-2%,/,-3%,-9%,2%,-1%
O=C(CSc1nnc(COc2ccccc2Cl)o1)NC(=O)NC1CCCC1,28%,/,-2%,-4%,9%,20µM*
O=C(CSc1nnnn1-c1ccccc1)N1CCc2ccccc2C1,16µM*,>77,-1%,1%,?,-19%
O=c1cnc2cnc(N3CCNCC3)nc2n1Cc1ccc(F)cc1,11%,/,/,?,3%,0%
CCCn1c(CN(C)Cc2ccccc2)nc2c1c(=O)n(C)c(=O)n2C,?,>77,1%,0%,?,-30%
CN(C)c1ccc(N=NS(=O)(=O)O)cc1,10µM*,/,-5%,-2%,?,-13%
CCC(C)(C)n1nnnc1C(C(C)C)N1CCSCC1 (stereo not given),6.3µM*,>77,4%,-3%,?,3%
CCCn1cnc2c(c1=O)c1nc3ccccc3nc1n2CCC1=CCCCC1,19%,>77,-2%,-1%,/,-14%
CCCCOc1ccccc1Cn1c(=O)oc2ccc(C)cc21,16µM*,>77,-1%,0%,?,50%
C=CCNc1nc2c(c(=O)n(C)c(=O)n2C)n1Cc1ccc(F)cc1,25µM*,/,-1%,3%,?,/
CCc1cc(N2CCOCC2)cc2c1[nH]c1ccccc12,-24%,>77,-4%,-2%,-19%,-30%
COc1ccccc1S(=O)(=O)Cc1ccc(C(=O)N2CCN(c3ccc(C)cc3)C(C)C2)o1 (stereo not given),-2%,/,-4%,1%,12%,25µM*
Cc1ccc(N(C(=O)Cn2nnc(-c3ccc(C)o3)n2)C(C(=O)NC2CCCC2)c2ccco2)cc1 (stereo not given),25%,>77,-3%,1%,16%,-10%
CN(Cc1ccccc1)Cc1nc2c(c(=O)n(C)c(=O)n2C)n1CCc1ccccc1,13µM*,>77,-2%,-2%,?,-14%
COc1ccc(C2CC(=O)N3CN(c4ccc(C)c(Cl)c4)CSC3=C2C#N)cc1OC (stereo not given),-13%,/,32µM*,?,3%,-12%
O=C(O)c1ccc2cc(-c3ccc(O)c(C45CC6CC(CC(C6)C4)C5)c3)ccc2c1,7%,/,-3%,-10%,1%,?
COc1ccc(-c2nc(C#N)c(NCCc3ccccc3)o2)cc1,-8%,>77,-2%,1%,-10%,16µM*
SMILES,HEK293 cAMP cs,GBA mod,Caspase-1 inhib,Caspase-7 inhib,TSHR ag,ERK AVP inh
COc1ccc(-n2c(=O)cnc3cnc(OC)nc32)cc1,?,/,-4%,-2%,?,-11%
COc1nc(-c2ccc(C)cc2)ccc1-c1noc(-c2cccnc2)n1,10%,12*,-4%,-3%,1%[11.4 µM],13%
CO[C@H]1COC(=O)[C@@H](C)COC(=O)[C@@H](OCc2ccccc2)/C=C\[C@@H]1C,19%[11.4 µM],/,-2%[11.5 µM],-6%[11.5 µM],11%[11.4 µM],2%[11.5 µM]
Cn1cc(-c2nc3cnc(Oc4cccc(Cl)c4)nc3n(CCC#N)c2=O)c2ccccc21,?,/,/,?,?,46%
CC(=O)OCC1OC(C#Cc2ccccc2)C=CC1OC(C)=O (stereo not given),0%[11.4 µM],/,-2%[11.5 µM],2%[11.5 µM],-3%[11.4 µM],26%[11.5 µM]
O=S(=O)(O)c1ccc(N=Nc2ccccc2)cc1,-4%[11.4 µM],/,3%[11.5 µM],2%[11.5 µM],-1%[11.4 µM],10%[11.5 µM]
Fc1ccc(-n2c(Cc3ccccc3)nnc2SCc2nc(-c3cccs3)no2)cc1,25µM*,>77,-4%,-5%,?,-18%
COc1ccc2nc3c(c(-c4ccccc4)c2c1)CCC3,25µM*,/,-3%,-4%,?,22%
CC(=O)Nc1ccc(N2CCN(C(C)=O)CC2)cc1,22%,>77,4%,-1%,-3%,25%
CCOC(=O)c1cccc(NC(=O)CSc2nnc(C3CCCCC3)n2CC)c1,25µM*,>77,1%,6%,?,?
CCCCCOc1ccc(C(=O)N(Cc2ccco2)C2CCS(=O)(=O)C2)cc1 (stereo not given),25µM*,>77,2%,-3%,?,-13%
Cc1ccccc1-c1nnc(SCC(=O)NC2CCCCC2)o1,32µM*,>77,-1%,-1%,?,3%
CC(C)CCCC(C)C1CCC2C3CC[C@H]4CC(=O)CC[C@@]4(C)C3CC[C@@]12C (stereo not given in full),/,/,-2%,0%,/,10%
Fc1ccc(Br)cc1C1C=C(c2ccc(Br)s2)Nc2ncnn21 (stereo not given),?,>77,/,?,?,23%
Cc1ccc(-c2nn(C)c(=O)c3ccccc23)cc1S(=O)(=O)NCCN1CCOCC1,18%,/,0%,-1%,7%,25µM*
C=C[C@@]1(C)CC(=O)[C@@]2(O)[C@@]3(C)[C@H](O)CCC(C)(C)[C@@H]3[C@H](O)[C@H](OC(C)=O)[C@]2(C)O1,0.5µM*,/,2%,2%,?,?
O=C(Nc1ccccc1N1CCN(c2ccc(F)cc2)CC1)c1ccccc1,6.3µM*,>77,-3%,-2%,?,-12%
COc1ccc(C(=O)c2ccc(O)cc2)c(O)c1O,/,/,1%,-1%,/,?
COc1cccc(C(c2nnnn2CCc2ccccc2)N2CCN(c3ccccc3)CC2)c1OC (stereo not given),7.9µM*,>77,-2%,-2%,?,13%
O=c1cc[nH]c(=S)[nH]1,/,/,1%,0%,/,13%

# Screening results from PubChem BioAssay.
